Structures can show the parent of a compound that is named as a salt.
What was measured:
Assay in all cases: thermal shift delta Tm vs DMSO control; higher = stronger stabilization (binding)
Conditions in all cases: 12.5 µM; protein concentration 2 µM
LOC_OS01G01410-cb001 = tested on: LOC_OS01G01410-cb001
In short: (§1)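 Rice kinase domain constructs were expressed in E. coli, purified, and tested by differential scanning fluorimetry with compound added in DMSO. Each well of a 96-well plate held 19.5 μl of 2 μM kinase in 100 mM potassium phosphate pH 7.5, 150 mM NaCl, 10% glycerol and 5 × SYPRO Orange, and fluorescence was read from 25°C to 95°C at 0.05°C/s. The melting temperature shift is the mean of triplicates, taken against protein with DMSO alone after Boltzmann fitting.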

LOC_OS01G02750-cb003 = tested on: LOC_OS01G02750-cb003
In short: as §1

LOC_OS01G10900-cb004 = tested on: LOC_OS01G10900-cb004
In short: as §1

LOC_OS01G13800-cb001 = tested on: LOC_OS01G13800-cb001
In short: as §1

LOC_OS01G14860-cb001 = tested on: LOC_OS01G14860-cb001
In short: as §1

LOC_OS01G21960-cb002 = tested on: LOC_OS01G21960-cb002
In short: as §1

LOC_OS01G39600-cb002 = tested on: LOC_OS01G39600-cb002
In short: as §1

LOC_OS01G48390-cb002 = tested on: LOC_OS01G48390-cb002
In short: as §1

LOC_OS01G51400-cb002 = tested on: LOC_OS01G51400-cb002
In short: as §1

LOC_OS01G52050-cb004 = tested on: T1, LOC_OS01G52050-cb004
T1 sequence (whole entry): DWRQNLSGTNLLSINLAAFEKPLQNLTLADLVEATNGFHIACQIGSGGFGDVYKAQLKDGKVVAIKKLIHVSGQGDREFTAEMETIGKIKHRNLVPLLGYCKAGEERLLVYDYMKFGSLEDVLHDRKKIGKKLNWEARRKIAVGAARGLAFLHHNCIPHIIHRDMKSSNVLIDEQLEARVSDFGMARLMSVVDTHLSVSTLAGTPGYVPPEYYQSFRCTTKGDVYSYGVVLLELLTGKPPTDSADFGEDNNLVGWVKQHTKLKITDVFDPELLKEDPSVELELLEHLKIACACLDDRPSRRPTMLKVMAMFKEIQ
In short: as §1

| Compound | thermal shift delta Tm (LOC_OS01G01410-cb001) | thermal shift delta Tm (LOC_OS01G02750-cb003) | thermal shift delta Tm (LOC_OS01G10900-cb004) | thermal shift delta Tm (LOC_OS01G13800-cb001) | thermal shift delta Tm (LOC_OS01G14860-cb001) | thermal shift delta Tm (LOC_OS01G21960-cb002) | thermal shift delta Tm (LOC_OS01G39600-cb002) | thermal shift delta Tm (LOC_OS01G48390-cb002) | thermal shift delta Tm (LOC_OS01G51400-cb002) | thermal shift delta Tm (LOC_OS01G52050-cb004) |
| --- | --- | --- | --- | --- | --- | --- | --- | --- | --- | --- |
| CC#CC(=O)N1CC[C@@H](n2c(=O)n(-c3ccc(Oc4ccccc4)cc3)c3c(N)ncnc32)C1 [ONO-4059 (GS-4059) hydrochloride] | 0.39 °C | 0.39 °C | 0.14 °C | -0.37 °C | 0.23 °C | 0.04 °C | 0.11 °C | -0.2 °C | -0.08 °C | -0.56 °C |
| Cc1n[nH]c2ncc(C(=O)N3CCC[C@H]3c3ccc(Cl)cc3)cc12 | 0.63 °C | 0.98 °C | 0.41 °C | 0.18 °C | 4.68 °C | 0.38 °C | 0.88 °C | 0.19 °C | 0.21 °C | 3.46 °C |
| COCCNCc1ccc(-c2cc3nccc(Oc4ccc(NC(=O)C5(C(=O)Nc6ccc(F)cc6)CC5)cc4F)c3s2)nc1 [Sitravatinib (MGCD516)] | 4.2 °C | 7.38 °C | 4.89 °C | -0.17 °C | 3.69 °C | 0.72 °C | 0.85 °C | 6.78 °C | 0.58 °C | 4.17 °C |
| OC(c1cc(-c2ccc(Cl)cc2)nc2ccccc12)C1CCCCN1 (stereo not given) [Vacquinol-1] | 0.1 °C | 1.71 °C | 0.31 °C | 1.34 °C | 0.11 °C | 1.18 °C | -0.2 °C | 0.86 °C | 0.34 °C | 0.54 °C |
| O=C1Nc2ccccc2/C1=C1/Nc2ccccc2C1=O [Indirubin] | 1.5 °C | -0.12 °C | 3.43 °C | -0.14 °C | 3.18 °C | 0.67 °C | -4.22 °C | 0.94 °C | 0.43 °C | 0.55 °C |
| CNC(=O)c1ccccc1Sc1ccc2c(/C=C/c3ccccn3)n[nH]c2c1 [Axitinib] | 2 °C | 0.59 °C | 0.25 °C | -0.18 °C | 0.29 °C | 0.14 °C | 1.08 °C | 0.12 °C | 0.04 °C | 0.17 °C |
| Nc1[nH]nc2nnc(-c3c(-c4ccccc4)nn4ccccc34)cc12 | 0.52 °C | 0.34 °C | 0.36 °C | 0.24 °C | 1.87 °C | 0.45 °C | -0.05 °C | 0.56 °C | 0.19 °C | 0.56 °C |
| CNS(=O)(=O)Nc1nccc(Cc2c(C)c3ccc(Oc4ncccn4)cc3oc2=O)c1F | 0.15 °C | 1.63 °C | 0.11 °C | 0.82 °C | 0.18 °C | 0.68 °C | -0.07 °C | 0.47 °C | 0.47 °C | 0.66 °C |
| O=c1ncn2nc(Sc3ccc(F)cc3F)ccc2c1-c1c(Cl)cccc1Cl | 0.07 °C | 0.77 °C | 0.61 °C | 0.23 °C | 0.42 °C | 0.49 °C | -0.38 °C | 0.32 °C | 0.15 °C | 0.02 °C |
| Cc1[nH]c(/C=C2\C(=O)Nc3ccc(S(=O)(=O)N(C)c4cccc(Cl)c4)cc32)c(C)c1C(=O)N1CCN(C)CC1 | 1.44 °C | 2.62 °C | 0.43 °C | 0.07 °C | 0.57 °C | 0.44 °C | -0.1 °C | 0.18 °C | 0.14 °C | 1.01 °C |
| C=CC(=O)Nc1cccc(Oc2nc(Nc3ccc(N4CCN(C)CC4)cc3OC)ncc2Cl)c1 | 0.1 °C | -0.5 °C | 0.47 °C | 0.58 °C | 0.25 °C | 0.29 °C | 0.93 °C | 1.75 °C | 0.48 °C | 0.54 °C |
| CCS(=O)(=O)c1cccc(-c2cc(C(=O)NC3CCN(C)CC3)c(C)c3[nH]c4ncc(C)cc4c23)c1 | 3.99 °C | 0.8 °C | 4.18 °C | -0.51 °C | 4.38 °C | 2.97 °C | 0.89 °C | 2.14 °C | 0.16 °C | 6.44 °C |
| NC(=O)c1ncn([C@@H]2O[C@H](CO)[C@@H](O)[C@H]2O)c1N [AICAR (Acadesine)] | 0.45 °C | 1.18 °C | 0.56 °C | 0.52 °C | 0.07 °C | 0.94 °C | -0.35 °C | 0.6 °C | 0.32 °C | 0.33 °C |
| Cn1c2ccccc2c2c3c(c4c5ccccc5n(CCC#N)c4c21)CNC3=O | 2.6 °C | 2.74 °C | 0.09 °C | 1.15 °C | 4.78 °C | 2.78 °C | 3.54 °C | 1.96 °C | 0.8 °C | 3.9 °C |
| CN1CCN(CCOc2cc(OC3CCOCC3)c3c(Nc4c(Cl)ccc5c4OCO5)ncnc3c2)CC1 [Saracatinib (AZD0530)] | 0.88 °C | 0.03 °C | 0.58 °C | 0.11 °C | 0.28 °C | 0.14 °C | -0.05 °C | 0.23 °C | 0.26 °C | 1.72 °C |
| O=C1NC(=O)/C(=C/c2ccc3nccc(-c4ccncc4)c3c2)S1 | 1.21 °C | 0.63 °C | 0.95 °C | 0.37 °C | 0.98 °C | 0.96 °C | 1.76 °C | 0.2 °C | 0.08 °C | 0.79 °C |
| C[C@H]1CNC(=O)c2cnn3ccc(nc23)N[C@H](C)c2cc(F)ccc2O1 | -0.06 °C | 4.66 °C | 3.91 °C | -0.18 °C | 0.3 °C | 1.05 °C | 0.15 °C | 1.46 °C | 0.22 °C | 4.57 °C |
| CS(=O)(=O)CCNCc1ccc(-c2ccc3ncnc(Nc4ccc(OCc5cccc(F)c5)c(Cl)c4)c3c2)o1 | 1.42 °C | 0.57 °C | -0.68 °C | 0.49 °C | 0.2 °C | 0.5 °C | 0.33 °C | 0.41 °C | 0.31 °C | 0.63 °C |
| O=C(Nc1cnn2ccc(N3CCC[C@@H]3c3cc(F)ccc3F)nc12)N1CC[C@H](O)C1 [Larotrectinib (LOXO-101) sulfate] | -0.1 °C | 0.5 °C | 0.8 °C | 0.17 °C | 0.39 °C | 0.24 °C | -0.28 °C | 1.09 °C | -0.18 °C | 0.04 °C |
| COc1cc2c3cc1Oc1c(OC)c(OC)cc4c1[C@@H](Cc1ccc(O)c(c1)Oc1ccc(cc1)C[C@@H]3N(C)CC2)N(C)CC4 [Berbamine (dihydrochloride)] | -0.04 °C | 0.3 °C | 0.03 °C | -0.62 °C | -0.18 °C | 0.36 °C | -0.05 °C | 0.32 °C | -0.01 °C | 0.22 °C |

Reference: the supplement of paper PMC9694430
